From PubChem BioAssay (NCI) come the findings set out here.

Assay [1] can be described thus: NCI Yeast Anticancer Drug Screen. Data for the rad50 strain (AID 155).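 Further: 0% = growth of vehicle-only cultures of the same strain.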 Conditions: S. cerevisiae rad50 strain growth inhibition, hits give high values. The gist of the method:
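Relative growth inhibition (compound vs vehicle) was measured in yeast with a defined repair-gene alteration.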

Assay [2] is described as follows: NCI Yeast Anticancer Drug Screen. Data for the mec2-1 strain (AID 157). Conditions: S. cerevisiae mec2-1 strain, hits give high values. The procedure, abridged:
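Growth inhibition is read against vehicle-treated controls after compound exposure of the mec2-1 yeast strain, which is defective in DNA damage repair or cell cycle control.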

The nature of assay [3]: NCI Yeast Anticancer Drug Screen. Data for the sgs1 mgt1 strain (AID 161).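 Further: 0% = growth of cultures given vehicle only.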 Conditions: S. cerevisiae sgs1 mgt1 strain, hits give high values. The gist of the method: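 Percent growth inhibition was derived by comparing compound-exposed mutant yeast with vehicle-exposed cultures. The strain carries alterations in DNA damage repair.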
The nature of assay [4]: NCI Yeast Anticancer Drug Screen. Data for the cln2 rad14 strain (AID 165).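 Further: 0% = growth equal to vehicle treated cultures.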 As to conditions: S. cerevisiae cln2 rad14 strain, hits give high values. The gist of the method:
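Growth inhibition, relative to vehicle-treated controls, is the read-out. The test organism is a yeast strain with defined genetic alterations, cln2 rad14.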

The nature of assay [5]: NCI Yeast Anticancer Drug Screen. Data for the bub3 strain (AID 167). As to conditions: S. cerevisiae bub3 mutant strain, hits give high values. The procedure, abridged:
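Screening used yeast with an engineered genetic alteration affecting cell cycle control. Compound-exposed cultures were compared with vehicle cultures, and reduced growth was taken as inhibition.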

Assay [6] is described as follows: NCI Yeast Anticancer Drug Screen. Data for the mlh1 rad18 strain (AID 175). Conditions: S. cerevisiae mlh1 rad18 strain growth inhibition, hits give high values. The gist of the method:
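Cells of a genetically altered yeast strain, deficient in DNA damage repair, were treated with compound. Their growth was then compared with that of vehicle-treated cultures to give inhibition.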

Setting [7] is: at 5.0 µM (retest, dose inferred, filed as 0.5).
The mark [8] stands for this setting: at 50.0 µM (retest, dose inferred, filed as 5.0).

Structures are written as SMILES. About 79,000 compounds went through this panel and 15% of them were active in at least one assay; those are over-represented in the sample as a whole. Calls of active or inactive are those of the source. No stated cut-off is given here; in the data, active means growth inhibition above about 70%; inactive means the rest.

For `CCOC(=O)Cc1csc(/N=C\c2c(O)c3ccccc3oc2=O)n1`, the growth inhibition is 22% (inactive) in assay [1] (setting [7]); 38% (inactive) in assay [1] (setting [8]); -4.35% (inactive) in assay [1] (at 50.0 µM); 16% (inactive) in assay [2] (setting [7]); 25% (inactive) in assay [2] (setting [8]); -32.4% (inactive) in assay [2] (at 50.0 µM). The growth inhibition was 22% (inactive) in assay [3] (setting [7]); 37% (inactive) in assay [3] (setting [8]); -10.9% (inactive) in assay [3] (at 50.0 µM); 26% (inactive) in assay [4] (setting [7]); 21% (inactive) in assay [4] (setting [8]); 18.7% (inactive) in assay [4] (at 50.0 µM). Further, the growth inhibition in assay [5] (setting [7]) was 20% (inactive); in assay [5] (setting [8]) it was 42% (inactive); in assay [5] (at 50.0 µM) it was -27.1% (inactive); in assay [6] (setting [7]) it was 24% (inactive); in assay [6] (setting [8]), 45% (inactive); in assay [6] (at 50.0 µM), 41.4% (inactive).
In the case of `C1=C([P+](c2ccccc2)(c2ccccc2)c2ccccc2)CCCC1`, the growth inhibition was 22% (inactive) in assay [1] (setting [7]); 93% (active) in assay [1] (setting [8]); 89.8% (active) in assay [1] (at 50.0 µM); -2% (inactive) in assay [2] (setting [7]); 91% (active) in assay [2] (setting [8]); 92.2% (active) in assay [2] (at 50.0 µM). Further, the growth inhibition was 13% (inactive) in assay [3] (setting [7]); 84% (active) in assay [3] (setting [8]); 88.5% (active) in assay [3] (at 50.0 µM); 24% (inactive) in assay [4] (setting [7]); 90% (active) in assay [4] (setting [8]); 86.5% (active) in assay [4] (at 50.0 µM). For the same compound, the growth inhibition in assay [5] (setting [7]) was -8% (inactive); in assay [5] (setting [8]) it was 92% (active); in assay [5] (at 50.0 µM), 87.5% (active); in assay [6] (setting [7]) it was 14% (inactive); in assay [6] (setting [8]) it was 91% (active); in assay [6] (at 50.0 µM), 91.9% (active).
Take `C=CC(=O)N1C/C(=C\c2ccc([N+](=O)[O-])cc2)C(=O)/C(=C/c2ccc([N+](=O)[O-])cc2)C1`: the growth inhibition was 46% (inactive) in assay [1] (setting [7]); 96% (active) in assay [1] (setting [8]); 28.7% (inactive) in assay [1] (at 50.0 µM); 33% (inactive) in assay [2] (setting [7]); 97% (active) in assay [2] (setting [8]); 51.5% (inactive) in assay [2] (at 50.0 µM). In addition, the growth inhibition in assay [3] (setting [7]) was 39% (inactive); in assay [3] (setting [8]), 97% (active); in assay [3] (at 50.0 µM) it was 87.3% (active); in assay [4] (setting [7]) it was 26% (inactive); in assay [4] (setting [8]) it was 96% (active); in assay [4] (at 50.0 µM), 88% (active). Besides, the growth inhibition in assay [5] (setting [7]) was 25% (inactive); in assay [5] (setting [8]), 96% (active); in assay [5] (at 50.0 µM) it was 83.9% (active); in assay [6] (setting [7]) it was 58% (inactive); in assay [6] (setting [8]), 96% (active); in assay [6] (at 50.0 µM) it was 81.5% (active).
Take `CC[N+](C)(CC)CCC[n+]1c(-c2ccccc2)c2cc(N)ccc2c2ccc(N)cc21`: the growth inhibition in assay [1] (setting [7]) was 60% (inactive); in assay [1] (setting [8]), 90% (active); in assay [1] (at 50.0 µM), 94.6% (active); in assay [2] (setting [7]) it was 1% (inactive); in assay [2] (setting [8]) it was 27% (inactive); in assay [2] (at 50.0 µM) it was 44.2% (inactive). Also, the growth inhibition in assay [3] (setting [7]) is -2% (inactive); in assay [3] (setting [8]), 33% (inactive); in assay [3] (at 50.0 µM), 68.9% (inactive); in assay [4] (setting [7]), -3% (inactive); in assay [4] (setting [8]) it was 19% (inactive); in assay [4] (at 50.0 µM), 24.9% (inactive). The growth inhibition was -7% (inactive) in assay [5] (setting [7]); 9% (inactive) in assay [5] (setting [8]); 18.9% (inactive) in assay [5] (at 50.0 µM); 4% (inactive) in assay [6] (setting [7]); 49% (inactive) in assay [6] (setting [8]); 82% (active) in assay [6] (at 50.0 µM).
Regarding `c1ccc2c(c1)ccc1c[n+]3c4ccccc4ccc3n12`, the growth inhibition was 62% (inactive) in assay [1] (setting [7]); 94% (active) in assay [1] (setting [8]); 73.6% (active) in assay [1] (at 50.0 µM); 28% (inactive) in assay [2] (setting [7]); 88% (active) in assay [2] (setting [8]); 85.5% (active) in assay [2] (at 50.0 µM). The growth inhibition in assay [3] (setting [7]) was 34% (inactive); in assay [3] (setting [8]), 82% (active); in assay [3] (at 50.0 µM) it was 68% (inactive); in assay [4] (setting [7]) it was 57% (inactive); in assay [4] (setting [8]), 91% (active); in assay [4] (at 50.0 µM) it was 87% (active). The growth inhibition in assay [5] (setting [7]) is 55% (inactive); in assay [5] (setting [8]) it was 93% (active); in assay [5] (at 50.0 µM), 73.4% (active); in assay [6] (setting [7]) it was 56% (inactive); in assay [6] (setting [8]), 91% (active); in assay [6] (at 50.0 µM), 83.2% (active).
As for `O=S(=O)(c1ccccc1)n1cc(C[P+](c2ccccc2)(c2ccccc2)c2ccccc2)c2ccccc21`, the growth inhibition in assay [1] (setting [7]) was 21% (inactive); in assay [1] (setting [8]), 99% (active); in assay [1] (at 50.0 µM) it was 99.3% (active); in assay [2] (setting [7]), -1% (inactive); in assay [2] (setting [8]) it was 99% (active); in assay [2] (at 50.0 µM) it was 99.5% (active). For the same compound, the growth inhibition is 20% (inactive) in assay [3] (setting [7]); 98% (active) in assay [3] (setting [8]); 99.5% (active) in assay [3] (at 50.0 µM); 8% (inactive) in assay [4] (setting [7]); 99% (active) in assay [4] (setting [8]); 98.1% (active) in assay [4] (at 50.0 µM). Besides, the growth inhibition was 10% (inactive) in assay [5] (setting [7]); 99% (active) in assay [5] (setting [8]); 99.4% (active) in assay [5] (at 50.0 µM); 27% (inactive) in assay [6] (setting [7]); 99% (active) in assay [6] (setting [8]); 99.3% (active) in assay [6] (at 50.0 µM).
